# Reference: ChEMBL document CHEMBL1201862, “PubChem BioAssay data set” (2004)
# The campaign covered roughly 220,000 compounds. About 10 (0.005%) were called active. No cut-off for these calls is given here. The entries come from a sample that favours actives as a whole.
# Test: compounds boosting herpes simplex virus growth – fold increase, host cell viability (AID 1956)
# Type: functional
row,SMILES,Conc @ Max Fold Incr
1,N#C/C(=C/c1ccc(N2CCOCC2)o1)C(=O)NC1CCCCC1,25 µM (active)
